“And” between values parts separate entries of the source, which are not always exact repeats. Equal values may be shown once.
How the values were obtained:
[1] = biological target: RAC-alpha serine/threonine-protein kinase (Homo sapiens) (UniProt P31749); settings: at 0.1 µM
[2] = biological target: RAC-alpha serine/threonine-protein kinase (Homo sapiens) (UniProt P31749); settings: at 1 µM
[3] = biological target: RAC-beta serine/threonine-protein kinase (Homo sapiens) (UniProt P31751); settings: at 0.1 µM
[4] = biological target: RAC-beta serine/threonine-protein kinase (Homo sapiens) (UniProt P31751); settings: at 1 µM
[5] = biological target: RAC-gamma serine/threonine-protein kinase (Homo sapiens) (UniProt Q9Y243); settings: at 0.1 µM
[6] = biological target: RAC-gamma serine/threonine-protein kinase (Homo sapiens) (UniProt Q9Y243); settings: at 1 µM
[7] = biological target: G protein-coupled receptor kinase 6 (Homo sapiens) (UniProt P43250); settings: at 0.1 µM
[8] = biological target: G protein-coupled receptor kinase 6 (Homo sapiens) (UniProt P43250); settings: at 1 µM
[9] = biological target: T1, Rhodopsin kinase GRK7 (Homo sapiens) (UniProt Q8WTQ7); settings: at 0.1 µM
T1 sequence (whole entry): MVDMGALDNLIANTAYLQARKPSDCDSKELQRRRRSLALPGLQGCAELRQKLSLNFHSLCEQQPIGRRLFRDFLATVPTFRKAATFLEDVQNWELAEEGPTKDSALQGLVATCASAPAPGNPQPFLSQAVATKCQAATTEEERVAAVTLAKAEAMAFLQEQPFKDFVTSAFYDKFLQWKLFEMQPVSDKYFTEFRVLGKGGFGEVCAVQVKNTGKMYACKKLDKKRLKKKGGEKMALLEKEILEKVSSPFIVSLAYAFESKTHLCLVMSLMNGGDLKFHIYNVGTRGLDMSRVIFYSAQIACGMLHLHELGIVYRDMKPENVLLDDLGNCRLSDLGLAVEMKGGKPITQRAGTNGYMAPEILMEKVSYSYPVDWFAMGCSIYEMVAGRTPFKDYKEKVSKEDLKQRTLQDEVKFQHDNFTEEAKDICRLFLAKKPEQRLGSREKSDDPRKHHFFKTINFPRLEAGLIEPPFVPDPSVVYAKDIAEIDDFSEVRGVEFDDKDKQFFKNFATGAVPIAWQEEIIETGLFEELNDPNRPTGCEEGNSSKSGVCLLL

[10] = biological target: T1, Rhodopsin kinase GRK7 (Homo sapiens); settings: at 1 µM
[11] = biological target: Serine/threonine-protein kinase MRCK alpha (Homo sapiens) (UniProt Q5VT25); settings: at 0.1 µM
[12] = biological target: Serine/threonine-protein kinase MRCK alpha (Homo sapiens) (UniProt Q5VT25); settings: at 1 µM
[13] = biological target: Serine/threonine-protein kinase MRCK beta (Homo sapiens) (UniProt Q9Y5S2); settings: at 0.1 µM
[14] = biological target: Serine/threonine-protein kinase MRCK beta (Homo sapiens) (UniProt Q9Y5S2); settings: at 1 µM
[15] = biological target: Ribosomal protein S6 kinase alpha-5 (Homo sapiens) (UniProt O75582); settings: at 0.1 µM
[16] = biological target: Ribosomal protein S6 kinase alpha-5 (Homo sapiens) (UniProt O75582); settings: at 1 µM
[17] = biological target: Ribosomal protein S6 kinase alpha-4 (Homo sapiens) (UniProt O75676); settings: at 0.1 µM
[18] = biological target: Ribosomal protein S6 kinase alpha-4 (Homo sapiens) (UniProt O75676); settings: at 1 µM
[19] = biological target: Ribosomal protein S6 kinase beta-1 (Homo sapiens) (UniProt P23443); settings: at 0.1 µM
[20] = biological target: Ribosomal protein S6 kinase beta-1 (Homo sapiens) (UniProt P23443); settings: at 1 µM

Serine/threonine-protein kinase MRCK beta (Homo sapiens), sequence (Q9Y5S2 whole entry): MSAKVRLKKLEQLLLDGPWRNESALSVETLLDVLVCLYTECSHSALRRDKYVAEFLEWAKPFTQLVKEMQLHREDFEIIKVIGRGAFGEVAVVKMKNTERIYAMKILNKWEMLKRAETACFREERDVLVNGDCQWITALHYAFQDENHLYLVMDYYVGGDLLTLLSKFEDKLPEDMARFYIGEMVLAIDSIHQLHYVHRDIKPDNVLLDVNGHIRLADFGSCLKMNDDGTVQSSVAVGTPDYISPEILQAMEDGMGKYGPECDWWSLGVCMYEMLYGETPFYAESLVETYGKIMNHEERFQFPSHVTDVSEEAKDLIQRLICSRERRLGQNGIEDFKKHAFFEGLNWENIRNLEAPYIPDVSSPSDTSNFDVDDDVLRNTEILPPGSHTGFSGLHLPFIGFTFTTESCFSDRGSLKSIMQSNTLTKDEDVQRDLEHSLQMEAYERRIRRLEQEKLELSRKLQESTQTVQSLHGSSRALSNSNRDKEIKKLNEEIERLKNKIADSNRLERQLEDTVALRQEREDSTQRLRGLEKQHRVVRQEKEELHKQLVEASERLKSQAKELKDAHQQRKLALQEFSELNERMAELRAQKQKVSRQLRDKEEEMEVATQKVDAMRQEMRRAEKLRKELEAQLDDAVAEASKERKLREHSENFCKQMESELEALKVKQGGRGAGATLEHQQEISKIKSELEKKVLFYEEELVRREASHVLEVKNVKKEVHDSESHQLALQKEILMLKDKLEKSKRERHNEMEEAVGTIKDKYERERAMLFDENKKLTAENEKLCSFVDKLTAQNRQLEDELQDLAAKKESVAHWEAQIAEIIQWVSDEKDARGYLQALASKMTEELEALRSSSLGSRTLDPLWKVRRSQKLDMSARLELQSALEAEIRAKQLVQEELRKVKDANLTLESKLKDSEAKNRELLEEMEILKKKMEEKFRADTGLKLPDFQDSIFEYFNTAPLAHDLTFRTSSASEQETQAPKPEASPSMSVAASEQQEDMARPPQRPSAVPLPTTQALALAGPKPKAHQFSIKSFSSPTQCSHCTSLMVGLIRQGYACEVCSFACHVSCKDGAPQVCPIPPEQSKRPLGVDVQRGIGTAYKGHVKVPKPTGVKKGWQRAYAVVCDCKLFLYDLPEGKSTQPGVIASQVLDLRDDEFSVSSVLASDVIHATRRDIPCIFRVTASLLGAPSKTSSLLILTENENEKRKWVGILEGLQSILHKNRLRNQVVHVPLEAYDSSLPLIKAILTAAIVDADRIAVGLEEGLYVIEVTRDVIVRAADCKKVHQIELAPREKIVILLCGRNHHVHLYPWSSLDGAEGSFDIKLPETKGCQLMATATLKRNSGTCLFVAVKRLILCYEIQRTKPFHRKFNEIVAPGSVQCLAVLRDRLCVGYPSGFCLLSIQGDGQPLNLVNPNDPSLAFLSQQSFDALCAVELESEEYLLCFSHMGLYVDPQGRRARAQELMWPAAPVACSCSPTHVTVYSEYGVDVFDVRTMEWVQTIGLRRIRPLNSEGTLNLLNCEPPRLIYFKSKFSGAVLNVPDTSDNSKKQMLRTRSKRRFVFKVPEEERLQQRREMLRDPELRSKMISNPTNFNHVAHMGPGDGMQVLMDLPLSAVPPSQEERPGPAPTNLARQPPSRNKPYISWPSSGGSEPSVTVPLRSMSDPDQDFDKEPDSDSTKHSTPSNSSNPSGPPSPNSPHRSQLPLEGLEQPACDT
G protein-coupled receptor kinase 6 (Homo sapiens), sequence (P43250 whole entry, looked up): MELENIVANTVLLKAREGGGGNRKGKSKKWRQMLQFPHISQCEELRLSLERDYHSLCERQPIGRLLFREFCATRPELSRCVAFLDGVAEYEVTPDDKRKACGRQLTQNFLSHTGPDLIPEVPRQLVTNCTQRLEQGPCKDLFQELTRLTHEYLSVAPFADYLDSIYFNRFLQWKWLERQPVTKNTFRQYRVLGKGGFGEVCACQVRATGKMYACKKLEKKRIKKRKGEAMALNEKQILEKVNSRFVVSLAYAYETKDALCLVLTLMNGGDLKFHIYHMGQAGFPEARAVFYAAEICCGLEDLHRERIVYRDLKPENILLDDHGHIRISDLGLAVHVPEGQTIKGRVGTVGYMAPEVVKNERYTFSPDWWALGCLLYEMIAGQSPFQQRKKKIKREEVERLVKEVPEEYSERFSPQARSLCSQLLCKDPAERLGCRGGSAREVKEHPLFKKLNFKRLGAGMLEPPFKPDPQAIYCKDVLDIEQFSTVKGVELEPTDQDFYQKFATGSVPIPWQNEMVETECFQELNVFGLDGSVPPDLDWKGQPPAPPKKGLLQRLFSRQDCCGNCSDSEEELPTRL
RAC-gamma serine/threonine-protein kinase (Homo sapiens), sequence (Q9Y243 whole entry): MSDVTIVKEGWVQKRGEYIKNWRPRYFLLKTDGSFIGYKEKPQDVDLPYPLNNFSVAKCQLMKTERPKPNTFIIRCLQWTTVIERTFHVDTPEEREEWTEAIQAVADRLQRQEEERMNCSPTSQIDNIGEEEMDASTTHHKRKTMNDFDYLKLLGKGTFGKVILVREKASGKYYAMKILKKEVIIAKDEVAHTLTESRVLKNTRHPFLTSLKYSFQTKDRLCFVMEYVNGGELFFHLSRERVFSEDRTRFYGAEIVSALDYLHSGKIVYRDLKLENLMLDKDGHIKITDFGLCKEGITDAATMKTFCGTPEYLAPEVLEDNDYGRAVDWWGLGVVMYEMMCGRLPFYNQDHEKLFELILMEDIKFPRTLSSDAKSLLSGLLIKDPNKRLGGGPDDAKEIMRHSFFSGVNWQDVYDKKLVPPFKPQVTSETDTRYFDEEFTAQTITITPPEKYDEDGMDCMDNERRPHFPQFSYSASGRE
RAC-beta serine/threonine-protein kinase (Homo sapiens), sequence (P31751 whole entry): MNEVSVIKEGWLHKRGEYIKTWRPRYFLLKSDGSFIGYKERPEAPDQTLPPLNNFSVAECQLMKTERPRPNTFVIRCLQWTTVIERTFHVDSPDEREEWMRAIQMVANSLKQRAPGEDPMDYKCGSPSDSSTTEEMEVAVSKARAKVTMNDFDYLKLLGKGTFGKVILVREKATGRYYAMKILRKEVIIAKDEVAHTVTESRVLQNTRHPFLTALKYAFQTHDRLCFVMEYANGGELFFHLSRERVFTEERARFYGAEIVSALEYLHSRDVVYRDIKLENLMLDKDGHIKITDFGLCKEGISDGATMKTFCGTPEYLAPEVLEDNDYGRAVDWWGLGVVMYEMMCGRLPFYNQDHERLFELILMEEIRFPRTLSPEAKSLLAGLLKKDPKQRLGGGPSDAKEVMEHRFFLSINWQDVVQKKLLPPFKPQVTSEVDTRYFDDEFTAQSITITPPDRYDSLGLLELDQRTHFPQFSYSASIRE
Serine/threonine-protein kinase MRCK alpha (Homo sapiens), sequence (Q5VT25 whole entry): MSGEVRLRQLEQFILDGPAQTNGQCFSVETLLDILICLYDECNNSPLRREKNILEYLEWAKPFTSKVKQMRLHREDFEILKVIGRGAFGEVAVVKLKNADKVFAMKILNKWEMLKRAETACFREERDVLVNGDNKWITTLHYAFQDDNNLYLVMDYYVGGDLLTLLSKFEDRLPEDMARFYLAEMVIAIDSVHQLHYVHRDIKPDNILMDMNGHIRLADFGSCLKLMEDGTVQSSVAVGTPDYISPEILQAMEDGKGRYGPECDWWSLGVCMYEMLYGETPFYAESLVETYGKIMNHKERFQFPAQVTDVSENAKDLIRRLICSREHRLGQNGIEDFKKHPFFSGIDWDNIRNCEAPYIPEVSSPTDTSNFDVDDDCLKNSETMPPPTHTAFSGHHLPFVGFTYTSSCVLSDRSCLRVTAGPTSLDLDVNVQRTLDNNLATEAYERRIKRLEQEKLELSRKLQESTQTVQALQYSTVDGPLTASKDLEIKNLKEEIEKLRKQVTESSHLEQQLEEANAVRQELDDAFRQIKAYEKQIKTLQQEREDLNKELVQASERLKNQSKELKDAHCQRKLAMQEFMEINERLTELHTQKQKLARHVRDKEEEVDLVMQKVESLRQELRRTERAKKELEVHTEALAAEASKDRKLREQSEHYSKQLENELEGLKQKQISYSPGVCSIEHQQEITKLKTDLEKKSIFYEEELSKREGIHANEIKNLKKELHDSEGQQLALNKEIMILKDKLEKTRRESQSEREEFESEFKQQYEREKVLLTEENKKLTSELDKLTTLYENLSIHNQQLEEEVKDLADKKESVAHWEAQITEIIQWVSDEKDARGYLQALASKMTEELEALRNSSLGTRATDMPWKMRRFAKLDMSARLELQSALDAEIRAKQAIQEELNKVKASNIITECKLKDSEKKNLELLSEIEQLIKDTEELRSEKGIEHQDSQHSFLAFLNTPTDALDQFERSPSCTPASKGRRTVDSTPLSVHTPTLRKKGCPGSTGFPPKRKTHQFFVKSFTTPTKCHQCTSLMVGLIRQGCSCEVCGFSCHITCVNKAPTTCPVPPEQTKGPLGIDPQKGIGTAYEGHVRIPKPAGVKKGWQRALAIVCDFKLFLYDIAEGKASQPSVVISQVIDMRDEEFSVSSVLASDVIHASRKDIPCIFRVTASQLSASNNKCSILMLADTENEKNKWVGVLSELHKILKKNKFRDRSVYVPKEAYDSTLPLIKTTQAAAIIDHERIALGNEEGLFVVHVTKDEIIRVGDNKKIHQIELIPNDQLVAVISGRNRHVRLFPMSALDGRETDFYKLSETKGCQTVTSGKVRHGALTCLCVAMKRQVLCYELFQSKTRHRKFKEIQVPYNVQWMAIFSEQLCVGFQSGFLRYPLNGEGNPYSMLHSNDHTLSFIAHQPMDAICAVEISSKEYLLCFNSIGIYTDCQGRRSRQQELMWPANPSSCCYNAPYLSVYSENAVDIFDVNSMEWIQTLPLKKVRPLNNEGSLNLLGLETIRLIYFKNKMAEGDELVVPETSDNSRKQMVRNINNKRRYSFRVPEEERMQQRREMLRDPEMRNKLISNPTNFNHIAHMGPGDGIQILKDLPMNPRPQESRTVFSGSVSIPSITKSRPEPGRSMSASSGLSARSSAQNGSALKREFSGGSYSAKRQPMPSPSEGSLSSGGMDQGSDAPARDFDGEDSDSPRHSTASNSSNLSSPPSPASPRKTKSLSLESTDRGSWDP

SMILES | inhibition [1] | inhibition [2] | inhibition [3] | inhibition [4] | inhibition [5] | inhibition [6] | inhibition [7] | inhibition [8] | inhibition [9] | inhibition [10] | inhibition [11] | inhibition [12] | inhibition [13] | inhibition [14] | inhibition [15] | inhibition [16] | inhibition [17] | inhibition [18] | inhibition [19] | inhibition [20]
CCOc1ccc2c(-c3ccnc(Nc4cc(OC)cc(C(F)(F)F)c4)n3)cnn2n1 | 0.02% | 0.45% | 0.01% | 0.53% | 0.18% | 0.45% | 2.38% | 0.28% | -0.23% | 16.9% | -0.76% | -0.62% | 0.09% | 0.13% | 1.4% | 2.37% | 1.07% | -0.61% | 0.27% | 0.73%
N#Cc1cccc(Nc2ncc(-c3ccccc3)o2)c1 | 0% | -0.69% | 0.15% | 0.75% | 0.9% | -0.1% | 5.37% | 8.61% | 2.76% | 11.2% | 0.38% | 2.09% | -1.64% | -0.28% | 1.22% | 2.21% | 1% | 2.71% | -0.53% | 1.42%
Nc1nccc(-c2c(-c3ccc(F)cc3)ncn2C2CCNCC2)n1 | -2.52% and -0.57% | -1.44% and -0.36% | -2.1% and -0.23% | -2.04% and 0.22% | -2.91% and 1.34% | -1.79% and 2.95% | -0.3% and 1.54% | 1.28% and -0.27% | -9.73% and -0.04% | -3.87% and -0.11% | 0.35% and 0.18% | 2.58% and 5.06% | 0.52% and 1.07% | 1.72% and 3.43% | -2.32% and -0.28% | -1.5% and 1.46% | -1.86% and 0.59% | -1.17% and 2.2% | -1.49% and 0.02% | -0.77% and 0.22%
CS(=O)(=O)Nc1ccc(-c2cc(-c3ccccc3)cc(C(N)=O)c2N)cc1 | 0.58% | -0.28% | 0.22% | 1.28% | -0.36% | 2.53% | 1.1% | 1.69% | 7.08% | 1.49% | -0.32% | 0.21% | 0.74% | 1.3% | 3.96% | 1.83% | -0.81% | 0.34% | -1.22% | 0.07%
Cc1cc(O)cc(C)c1/C=C/c1cncc(C(=O)OC(C)(C)C)c1 | 0.38% | 0.97% | 1.75% | 0.98% | 1.33% | 1.34% | 2.27% | 2.46% | 7.07% | 6.87% | 0.35% | 1.93% | 1.45% | 2.65% | 1.89% | 3.7% | 1.86% | 3.1% | 0.44% | 0.31%
CC1=C(C(=O)Nc2ccc3[nH]ncc3c2)C(c2ccc(F)cc2)N=C(c2ccc(C(F)(F)F)nc2)N1 (stereo not given) | 0.83% | 1.06% | 1.39% | 1.43% | 1.44% | 1.68% | 3.1% | -2.54% | 0.19% | -2.93% | -0.15% | 0.82% | -0.07% | 4.54% | 3.51% | 19.2% | 2.12% | 14.9% | 1.03% | 7.4%
COC(=O)Nc1nc2ccc(Oc3ccc(NC(=O)Nc4cc(C(F)(F)F)ccc4F)cc3)cc2s1 | -0.37% | -0.66% | -0.14% | -0.64% | 1.34% | -0.4% | -1.28% | -1.53% | -0.68% | 6.1% | -0.38% | -1.54% | 0.73% | 1.68% | 0.52% | 0.93% | 1.67% | 2.86% | 6.33% | 23.2%
COc1cc(Nc2ncc(-c3ccccc3)o2)cc(OC)c1 | 1.36% | 1.33% | 1.9% | 2.08% | 0.79% | 3.26% | 0.04% | -0.63% | 19.2% | 18.7% | -6.08% | -1.27% | -0.81% | 0.65% | 2.3% | -0.44% | 2.85% | 2.84% | 2.08% | 3.04%
CNC(=O)c1cncc(/C=C/c2ccccc2C)c1 | 0.63% | 1.08% | 2.41% | 2.34% | 1.3% | 1.52% | 3.92% | 8.41% | 3.15% | 0.44% | -0.01% | 2.94% | -0.34% | 0.83% | 3.42% | 6.01% | 2.58% | 4.27% | -0.48% | 1.97%
CC(C)c1ccc(-c2cc(-c3c[nH]nc3-c3ccccn3)ccn2)cc1 | 0.13% | 0.07% | -0.03% | 0.06% | 1.01% | 0.29% | -1.41% | -0.19% | 2.99% | 1.48% | -0.14% | -0.28% | -0.59% | 2.06% | 1.59% | 1.63% | 1.53% | 2.87% | 0.17% | -0.41%
CC1(C)CC(n2cnc(-c3ccc(F)cc3)c2-c2ccnc(N)n2)CC(C)(C)N1 | -0.24% | 0.14% | -0.58% | 0.6% | 0.06% | -0.35% | 0.95% | 2.33% | -0.49% | -1.38% | 0.39% | -0.52% | 0.89% | 1.72% | -2.87% | -2.36% | 2.08% | 3.62% | 1.01% | 0.28%
CN1CCC(C(=O)Nc2n[nH]c3nc(-c4ccc(O)cc4)c(Br)cc23)CC1 | -3.78% and 0.82% | -3.1% and -0.05% | -1.35% and 0.28% | -1.57% and 1.31% | -2.51% and 0.97% | -0.95% and 3.11% | 8.47% and 0.32% | 20.1% and 5.9% | 5.9% and 4.12% | 16.7% and -0.01% | 2.05% and 4.4% | 21.6% and 19.5% | 1.99% and 0.84% | 12.8% and 12.7% | 1.62% and 0.25% | 3.91% and 1.49% | 2.85% and 1.78% | 5.51% and 1.19% | 0.96% and -0.21% | 2.58% and -0.02%
COC(=O)Nc1nc2cc(Oc3ccc(NC(=O)Nc4ccccc4)cc3)ccc2[nH]1 | 0.35% | 0.28% | 1.44% | 1.16% | 2.24% | 0.78% | 3.76% | 10.8% | 4.75% | 15.2% | 1.11% | 3.26% | -0.1% | 0.05% | 2.4% | 2.36% | 2.62% | 3.88% | 2.09% | 3.12%
